Compound activity (PubChem BioAssay)
PKA-R1A activ – activates the PKA-R1A holoenzyme complex; 340,000 compounds, 0.083% hits; PKA-R1A dissociation, Cy5-IP20 fluorescence polarization; scaled: DMSO 0%, 113 µM cGMP 100%; activation, % at 11.4 µM; P00514+P68181;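 active means percent activation above the mean of all tested compounds plus 3 SD, cut at about 19% in these data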;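 further: higher means more PKAc released from R1A so a rise in polarization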
PKA-R2B act – activators of human PKA-R2B complex; PKA-R2B holoenzyme dissociation, Cy5-IP20 fluorescence polarization; R2B truncated from residue 108, S112A mutant; 0% DMSO only, 100% 113 µM cGMP; activation, % at 11.4 µM; 340,000 compounds, 0.079% hits; AID 504700;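 active means activation above a cutoff set at the mean over all compounds plus 3 SD, cut at about 18% in these data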;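 further: higher means more holoenzyme dissociation and a rise in polarization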
Rtt109 Vps75 – C. albicans Rtt109 histone acetyltransferase inhibition; Q5AAJ8; purified Rtt109/Vps75, ThioGlo CoA-SH fluorescence, 4 h; inhibition, % at 34.9 µM; 330,000 compounds, 0.16% hits; AID 540336;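 active means inhibition of at least 50% in every replicate; inconclusive means best replicate reaches 50% inhibition but some replicates fall short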
HDAC3 inh – human HDAC3 inhibition | recombinant HDAC3, fluorogenic peptide/trypsin coupled, fluorescence | inhibition, % at 8.3 µM | 320,000 compounds, 0.15% hits; in the data active means inhibition above about 26%, passing the limit was not always enough; inconclusive means no clear call, values can overlap the other calls
Target sequence (O15379 whole entry, looked up): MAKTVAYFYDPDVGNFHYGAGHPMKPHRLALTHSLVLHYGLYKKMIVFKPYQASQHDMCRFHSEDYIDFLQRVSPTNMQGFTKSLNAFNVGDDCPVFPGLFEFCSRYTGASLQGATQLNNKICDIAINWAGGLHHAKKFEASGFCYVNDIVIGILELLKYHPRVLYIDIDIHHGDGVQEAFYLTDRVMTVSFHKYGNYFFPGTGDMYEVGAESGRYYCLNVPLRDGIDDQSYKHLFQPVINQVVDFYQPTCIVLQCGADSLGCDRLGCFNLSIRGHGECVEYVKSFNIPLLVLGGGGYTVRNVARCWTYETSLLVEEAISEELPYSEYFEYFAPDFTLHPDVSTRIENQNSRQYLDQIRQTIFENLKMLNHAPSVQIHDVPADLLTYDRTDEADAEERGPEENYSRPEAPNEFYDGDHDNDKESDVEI
R2B FP artifact – FP assay interference, PKA-R2B counter-screen | shares compounds with PKA-R2B act | 270 compounds, 6% hits | activation, % at 11.4 µM | FP artifact counterscreen, fluorescence polarization | AID 504796; in the data active means activation above about 20%;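 further: Cy5 labelled IP20 peptide probe with compound but no PKA protein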
PKA-R2B confirm – PKA-R2B complex activation, confirmation | 270 compounds, 9% hits | AID 504797 | shares compounds with PKA-R2B act | activation, % at 11.4 µM | fluorescence polarization; in the data active means activation above about 19%
Of the large screens only hits and unclear results are named; the others gave an inactive call (follow-up assays come after a bar, where shown). An excerpt weighted towards active compounds, which were near 0.43% of everything screened.

O=C(CCN1CCc2ccccc2C(c2ccccc2)C1)c1ccc2c(c1)OCCO2 (stereo not drawn)	none
N#Cc1c(Nc2ccccc2C(F)(F)F)s[nH]c1=O	none (no result: PKA-R1A activ, PKA-R2B act, Rtt109 Vps75)
CC(C)COC(=O)Cc1c(O)c2ccccc2[nH]c1=O	PKA-R2B act 21 | R2B FP artifact inactive | PKA-R2B confirm inactive
CCCC(=O)n1nc(-c2ccc(OC)cc2)nc1N	none
COCC(=O)Nc1cccc(C(F)(F)F)c1	PKA-R2B act 19 (no result: HDAC3 inh) | R2B FP artifact inactive | PKA-R2B confirm inactive
Cc1cccc(Nc2ncnc(N)n2)c1	PKA-R2B act 21 | R2B FP artifact inactive | PKA-R2B confirm inactive
Nc1nc2c(nc(N3CCCCC3)n2[C@@H]2O[C@H](CO)[C@@H](O)[C@H]2O)c(=O)[nH]1	none
c1ccc(-c2nnc(OCCN3CCOCC3)c3ccccc23)cc1	PKA-R2B act 18 | R2B FP artifact inactive | PKA-R2B confirm inactive
COC(=O)[C@@H](NC(=O)c1ccc(OC2CCN(Cc3ccccn3)CC2)cc1)C(C)C	PKA-R2B act 20 (no result: Rtt109 Vps75) | R2B FP artifact inactive | PKA-R2B confirm inactive
COc1ccc(C(=O)n2nc(-c3ccco3)nc2N)cc1OC	none (no result: HDAC3 inh)
O=C(Nc1ccc(Cl)cn1)c1cccc(S(=O)(=O)N2CCCCC2)c1	none (no result: HDAC3 inh)
CC(C)(C)C(=O)O/N=C(\N)Cc1ccc(-c2csnn2)cc1	none
COc1ccccc1C1CC(c2cccc(NS(C)(=O)=O)c2)=NN1S(=O)(=O)c1ccccc1 (stereo not drawn)	none
COCCN(C(=O)COC(=O)/C=C/c1cccs1)c1c(N)n(Cc2ccccc2)c(=O)[nH]c1=O	PKA-R2B act 23 | R2B FP artifact inactive | PKA-R2B confirm inactive
CN(CC(=O)Nc1ccc(F)cc1[N+](=O)[O-])C1CCS(=O)(=O)C1 (stereo not drawn)	none
O=C(Nc1ccc(Cl)cn1)c1cccc(S(=O)(=O)N2CCCCCC2)c1	PKA-R2B act 20 (no result: Rtt109 Vps75, HDAC3 inh) | R2B FP artifact inactive | PKA-R2B confirm inactive
CC(NC(=O)Cc1ccc(F)cc1)c1ccc(F)cc1 (stereo not drawn)	PKA-R2B act 19 | R2B FP artifact inactive | PKA-R2B confirm inactive
CCOc1ccc2ccccc2c1/C=N/NC(=O)c1ccncc1	none
OCC1(CO)COC(CCc2ccccc2)=N1	none
C=CCn1c(SCc2cc(C(C)=O)ccc2OCC)nc2ccccc2c1=O	PKA-R2B act 19 | R2B FP artifact inactive | PKA-R2B confirm inactive
O=C(NCc1ccc(F)cc1)c1cccc2c1C(=O)c1ccc(N3CCC(N4CCCCC4)CC3)cc1S2(=O)=O	none (no result: Rtt109 Vps75, HDAC3 inh)
CN(c1ccccc1)S(=O)(=O)c1ccc(Cl)c(C(=O)NCC(c2ccco2)N2CCCC2)c1 (stereo not drawn)	none
Cc1ccc(C(C)C)c(O)c1C(=O)O	PKA-R2B act 19 (no result: HDAC3 inh) | R2B FP artifact inactive | PKA-R2B confirm inactive
CC1=C/C(=C(/c2ccc(O)c(C)c2)c2ccccc2S(=O)(=O)O)C=CC1=O	none
CC1CCc2ccccc2N1CC(=O)Nc1cccc(S(=O)(=O)N2CCCC2)c1 (stereo not drawn)	none (no result: HDAC3 inh)
Cc1cc(N2CCCC2=O)ccc1S(=O)(=O)N1CCOCC1	PKA-R2B act 23 | R2B FP artifact inactive | PKA-R2B confirm inactive
Cn1c(CCCOc2ccc(Cl)cc2Cl)nnc1SCC(=O)Nc1nccs1	PKA-R2B act 20 | R2B FP artifact inactive | PKA-R2B confirm inactive
COc1cccc(Nc2nc(NCCO)nc(N3CCCC3)n2)c1	PKA-R2B act 22 | R2B FP artifact inactive | PKA-R2B confirm inactive
O=C(COC(=O)c1ccccc1O)NC1CCCc2ccccc21 (stereo not drawn)	PKA-R2B act 21 | R2B FP artifact inactive | PKA-R2B confirm inactive
CC(=O)NCC(=O)OC(C)C(=O)Nc1ccc(C(C)=O)cc1 (stereo not drawn)	PKA-R2B act 19 | R2B FP artifact inactive | PKA-R2B confirm inactive
COc1ccccc1-c1nc(SCC(=O)N2CCC(C(N)=O)CC2)n[nH]1	HDAC3 inh inconclusive
COc1ccc(C(C)=O)cc1CSc1nc2ccccc2c(=O)n1-c1ccccc1	none
O=C(NC1CCCCC1)c1ccc(Br)o1	PKA-R2B act 18 | R2B FP artifact inactive | PKA-R2B confirm inactive
O=C(Cn1cc(S(=O)(=O)Cc2cccc(F)c2)c2ccccc21)N1CCOCC1	none
CCOC(=O)N1CCC(Nc2c(NCCCN(C)Cc3ccccc3)c(=O)c2=O)CC1	PKA-R2B act 20 | R2B FP artifact inactive | PKA-R2B confirm inactive
